SMILES strings stand for the structures. A number with no mark means an inactive call.

The experiment relates to XIP peptide (Xip251-270) binding. The experiment in a line: XIP fragment 251-270 binding compounds – biochemical, small-molecule microarray, fluorescence 635/667 nm, 0.1 µg/mL protein, primary screen (AID 1182). To be noted: fluorescent protein binding, 635 nm, higher = more signal, called active from +8 up or from −8 down.
Consider `N#Cc1ccc(C(O)C2C=CC3C(=O)N(c4ccccc4)C(=O)C3N2Nc2ccccc2)cc1` (stereo unspecified), for which the composite z-score was 0.294.
Turning to `Cc1ccc(S[C@]2(C(=O)NCCCN(C)C)CC(=O)N(C3CCCCC3)[C@@H]2c2ccc(CO)cc2)cc1`, the composite z-score was 0.332.
Turning to `CC(CO)N1C(=O)[C@@H]2[C@H]3C(=O)OCC=C[C@H]3OC23C=CCN(C(C)(C)C)C(=O)[C@@H]13` (stereo partly specified), the composite z-score was -0.316.
For the molecule `N#Cc1ccc(NN2C(C(O)c3ccc(F)cc3)C=CC3C(=O)N(c4ccccc4)C(=O)C32)cc1` (stereo unspecified), the composite z-score is 0.536.
In the case of `COC(=O)c1c(CC[C@@H](CO)NC(=O)N2CCC[C@H]2Cn2cc(Cc3ccccc3)nn2)oc(C(C)=O)c1C(=O)OC`, the composite z-score was 2.25.
Take `[N-]=[N+]=Nc1ccccc1[C@@H]1OC(c2ccc(OCCCO)cc2)=N[C@]1(Cc1ccccc1)C(=O)NCC(O)CO` (stereo partly specified): the composite z-score was 2.53.
Regarding `COC(=O)[C@@]1(Cc2ccc(OC)cc2)[C@@H]2C(=CC(=O)[C@H]2CC(=O)C(=O)N(C)C)CN1C(=O)c1ccccc1`, the composite z-score was 0.0312.
The value for `CO[C@H]1O[C@H](CO)[C@@H](OC(=O)Nc2ccccc2-c2ccccc2)[C@H](OC(=O)Nc2ccc3c(c2)OCO3)[C@H]1OC(=O)Nc1ccc2c(c1)OCO2` was 0.886.
For `CN1C(=O)C2C=CC(C(O)COCc3ccccc3)N(N(c3ccccc3)c3ccccc3)C2C1=O` (stereo unspecified), the composite z-score was 0.441.
Take `CN1C(=O)C2C=CC(C(O)c3cccc(O)c3)N(Nc3ccccc3)C2C1=O` (stereo unspecified): the composite z-score is -0.252.
The value for `COC(=O)[C@H](Cc1ccccc1)N1CC(/C=C/C2CC2)=C[C@H]1[C@H](O)Cc1ccccc1` was 0.444.

The record behind these values is PubChem BioAssay.
